# A selection: hits, their analogues and other compounds. The true share with any hit is near 19%.
# HepG2 tox = counter-screen for TGF-b inhibitors: cytotoxicity in HepG2 cells; 410,000 compounds, 0.76% hits; HepG2 CAGA-GFP viability, ATP luminescence, 18 h; Potency, µM (highest dose often 46.1 µM), inactives show top-dose activity change, negative = cytotoxicity, actives largely listed as cytotoxic; AID 588856; further: potency means the concentration at half of the fitted maximal effect
#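 CellTiter-Glo luminescence gave cytotoxicity after 18 hours at 37 degrees C. The cells were HepG2 CAGA-GFP in 1% FBS DMEM, stimulated with 500 pg/mL TGF-beta after compound addition. %Activity was normalised to no-cell wells (complete cell-killing) and DMSO (no toxicity), and curves were fitted and classified.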
# DT40 TDP1 CPT = growth inhibition of DT40 Tdp1-/-;hTDP1 cells with camptothecin (screen for TDP1 inhibitors). chicken DT40 Tdp1-/-;hTDP1 cells + 20 nM CPT, ATP luminescence, 48 h. Potency, µM (titrated, usually from 46.2 µM), inactives show top-dose activity change, negative = growth inhibition, hits mostly inhibitors. 420,000 compounds, 12% hits. AID 686979; further: potency means the concentration at half of the fitted maximal effect; on the % scale 0 is the no-effect control and ±100 the full control effect; nearly all actives have a fitted effect of over 55% in size
#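 Chicken DT40 Tdp1-/- cells complemented with human TDP1, 400 cells/well, exposed to compounds plus 20 nM camptothecin for at least 48 h at 37 C; viability read as ATP content by CellTiter-Glo luminescence.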
# DT40 TDP1 no CPT = qHTS for Inhibitors of human tyrosyl-DNA phosphodiesterase 1 (TDP1): qHTS in cells in absence of CPT | 420,000 compounds, 15% hits | Potency, µM (titrated, usually from 46.2 µM), for the others: at the top dose activity change, negative = growth inhibition, most hits filed as inhibitors | AID 686978, 2013 | DT40 Tdp1-/- hTDP1 cells, no CPT, ATP luminescence, 48 h; further: potency means the concentration at half of the fitted maximal effect; on the % scale 0 is the no-effect control and ±100 the full control effect; nearly all actives have a fitted effect of over 55% in size
#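 Growth of hTDP1-complemented DT40 Tdp1-knockout cells is measured by ATP luminescence after at least 48 hr compound exposure at 37 °C, with DMSO substituting for the 20 nM CPT used in the parallel screen.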
# TGFb inhibitor = blocks TGF-b signaling; HepG2 CAGA-GFP TGF-b/SMAD3 reporter, GFP fluorescence, 18 h; TGF-beta stimulated, 500 pg/mL final; Potency, µM (titrated, usually from 46.1 µM), without a hit: top-dose activity, negative = inhibition, most hits filed as inhibitors; 410,000 compounds, 1.2% hits; further: potency means the concentration at half of the fitted maximal effect; on the % scale 0 is the no-effect control and ±100 the full control effect; nearly all actives have a fitted effect of over 65% in size
#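 Smad-responsive CAGA-GFP expression was quantified in HEPG2 cells exposed to compounds and 500 pg/mL final TGF-beta for 18 h at 37 degrees C; unstimulated wells defined full inhibition.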
# IL1B secr inh = inflammasome signaling inhibition, IL-1 beta readout | AID 743279 | activity change, % at 57.5 µM | 360,000 compounds, 4.7% hits | THP-1 LPS/ATP IL-1B secretion, AlphaLISA, 16 h; active compounds read low; in the data active means activity change below about -50%; inconclusive means mostly about -30% to -49%; further: on the % scale 0 is the no-effect control and ±100 the full control effect
#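 THP-1 cells pretreated 1 hr with compounds (up to 57.5 uM final), then stimulated with LPS (250 ng/mL final) plus ATP (1.25 mM final); secreted IL-1B measured by AlphaLISA after 16 hr, decreased signal indicating inhibition.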
# TDP1 block = inhibitors of human tyrosyl-DNA phosphodiesterase TDP1. 350,000 compounds, 0.28% hits. Q9NUW8. AID 485290. recombinant TDP1, AlphaScreen DNA substrate cleavage. Potency, µM (top dose mostly 130 µM), inactives show at the highest dose activity change, negative = inhibition, most hits filed as inhibitors; further: potency means the concentration at half of the fitted maximal effect; on the % scale 0 is the no-effect control and ±100 the full control effect; nearly all actives have a fitted effect of over 40% in size
# Target sequence (Q9NUW8 whole entry, looked up): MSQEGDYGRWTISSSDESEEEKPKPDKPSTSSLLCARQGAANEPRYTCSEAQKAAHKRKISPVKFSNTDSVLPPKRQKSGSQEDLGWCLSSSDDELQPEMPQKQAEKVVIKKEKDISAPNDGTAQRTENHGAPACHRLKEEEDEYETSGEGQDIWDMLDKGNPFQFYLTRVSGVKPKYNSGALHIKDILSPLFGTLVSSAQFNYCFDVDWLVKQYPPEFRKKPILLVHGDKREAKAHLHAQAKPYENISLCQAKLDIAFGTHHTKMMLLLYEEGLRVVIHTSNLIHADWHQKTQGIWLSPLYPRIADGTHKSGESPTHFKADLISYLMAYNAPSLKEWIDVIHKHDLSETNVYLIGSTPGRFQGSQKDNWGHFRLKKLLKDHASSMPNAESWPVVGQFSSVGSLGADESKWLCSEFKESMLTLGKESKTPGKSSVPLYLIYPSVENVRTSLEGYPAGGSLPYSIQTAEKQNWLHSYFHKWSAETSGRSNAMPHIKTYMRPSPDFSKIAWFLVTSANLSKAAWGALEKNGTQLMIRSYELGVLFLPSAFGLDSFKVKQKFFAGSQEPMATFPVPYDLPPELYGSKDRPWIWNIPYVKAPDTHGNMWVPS
#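 Recombinant human Tdp1 (E. coli-expressed, 1 nM final) preincubated with compounds 15 min at room temperature, then 5'-biotin/3'-phosphotyrosine-FITC DNA substrate (15 nM final) added for 5 min. AlphaScreen beads (10 ug/ml final) added 10 min; cleavage lowers signal.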
# * marks the source's active call; other numbers are inactive results; i = inactive; ? = inconclusive; . = no result shown; [ ] = another dose, or the depositor's remark. Unless noted, the call rests on the fitted dose curve; in most records, active means well fitted curve in the direction sought with a large enough effect; inconclusive means small, poorly fitted or top-dose-only effect, or another doubt; inactive means no such curve, though single readings can be large; an effect the other way counts as inactive or inconclusive.
SMILES,HepG2 tox,DT40 TDP1 CPT,DT40 TDP1 no CPT,TGFb inhibitor,IL1B secr inh,TDP1 block
CC(=O)c1c(C)oc2c1cc(NS(=O)(=O)c1c(C)cc(C)cc1C)c1ccccc12,-3.4%,.,.,1.4%,.,0.0%
COCCCNC(=O)C[C@H]1C[C@H](C(=O)N2CCOCC2)[C@@]2(CCC3CCCC3)c3[nH]c4cc(-c5ccco5)ccc4c3CCN2C1=O,-58.3%,?,?,?,?,4.5%[56.1 µM]
CCOC(=O)C1CCN(S(=O)(=O)c2ccc3c4c2CC(=O)N4CC(C)S3)CC1 (centres undefined),-8.1%,20.6µM*,?,-8.0%,21.8,.
O=C(Nc1cccc(Cl)c1)Nc1nnc(CC2=CCCCC2)s1,-14.8%,4.61µM*,18.4µM*,-18.8%,42.9,-5.5%
CC(C)C[C@H](NC(=O)c1nc[nH]c1C(=O)N1CCC(C)CC1)C(=O)OCc1ccccc1,-51.8%,?,-18.3%,?,-8.5,7.1%
O=C(Cn1c(=O)nc(-c2ccccc2)c2ccccc21)NCCc1ccc(Cl)cc1,-2.1%,-6.5%,-23.7%,-5.7%,.,3.8%
COc1ccccc1N(C)S(=O)(=O)c1ccc(C(=O)Nc2ccc3nc(C)sc3c2)cc1,-22.4%,16.4µM*,?,?,7.4,2.8%
CC(C)CCN1C(=O)N(c2ccccc2)C(=O)C1CC(=O)Nc1ccc(Cl)cc1 (centres undefined),-47.0%,?,?,?,.,-1.9%
Cc1cccc(NS(=O)(=O)c2ccc(C)c(C(=O)NCCCN3CCOCC3)c2)c1,-11.6%,-9.7%,-6.7%,24.7%,0.0,-4.1%
COc1ccc(-c2cc(-c3ccccc3)c(C#N)c(SCC(=O)Nc3ncc(C)s3)n2)cc1,-2.8%,-20.0%,?,?,4.9,0.0%
CCS(=O)(=O)N1CCC(C(=O)NCCN2CCN(Cc3ccccc3)CC2)CC1,-1.4%,-13.7%,-9.4%,2.2%,13.3,3.8%
Cc1[nH]cnc1C(=O)N/N=C/c1ccc([N+](=O)[O-])s1,-132.8%,11.6µM*,10.3µM*,-20.4%,16.9,.
Cc1cc(N2CCN(C(C(=O)NC3CCCC3)c3ccc(-c4ccccc4)cc3)CC2)c2ccccc2n1 (centres undefined),.,7.31µM*,8.2µM*,.,4.4,.
CN1CCN(C2=Cc3ccccc3Sc3cc(F)c(Cl)cc32)CC1,-116.5%,?,29.1µM*,?,-62.0*,10.0%
COc1ccc(NC(=O)c2ccc(S(=O)(=O)N3CCCCCC3)cc2)c(OC)c1,17.0%,-27.0%,13µM*,0.6%,-11.0,1.9%
COc1ccc(C2CC3(CC(C)(C)NC(=S)N3)Oc3cc(O)cc(C)c32)cc1OC (centres undefined),-4.6%,?,?,-0.2%,-5.5,3.5%
Cc1ccc(C2(C)NC(=O)N(CC(=O)N3CCN(S(=O)(=O)c4ccc(Cl)s4)CC3)C2=O)cc1 (centres undefined),-13.0%,20.6µM*,?,?,-5.6,.
COc1cccc(NC(=O)C2CCN(S(=O)(=O)c3ccc4c(c3)NC(=O)CO4)CC2)c1,1.1%,23.1µM*,?,-0.2%,-13.9,3.1%
CCCCSc1nnc2n(CCc3ccccc3)c(=O)c3c4c(sc3n12)COC(C)(C)C4,-1.7%,23.1µM*,23.1µM*,0.5%,-2.5,5.3%
COC(=O)c1cc(CNC(=O)c2ccc(N(C)C)cc2)cc(NC(=O)c2ccccc2Cl)c1,.,-0.1%,-27.5%,.,.,.
CN1CCN(c2c(F)cc3c(=O)c(C(=O)O)cn4c3c2SCC4)CC1,7.0%,13µM*,11.6µM*,15.9%,-3.3,6.2%
CCN1C(=O)[C@H]2[C@H]3[C@H](O)[C@H](O)C/C(=N/OC[C@@H](C)[C@H](OCc4ccccc4)C(C)C)[C@@H]3CC[C@@H]2C1=O,.,.,.,.,.,1.6%[21 µM]
